Measurements reported in PubChem BioAssay (Tox21).
Unmarked numbers belong to inactive results. Results filed as inconclusive are left out. Entries that show only a call come without a potency. Calls of active or inactive are those of the source. Unless noted, calls come from the whole dose curve; as a rule, active = well fitted curve in the direction sought with a large enough effect in the repeat runs; inconclusive = weak or mixed curves; inactive = no such curve, though single readings can be large; an effect the other way counts as inactive or inconclusive.

What was measured:
[1] = qHTS assay to identify small molecule antagonists of the progesterone receptor (PR) signaling pathway - cell viability counter screen (AID 1346798); note: nearly all actives have a fitted effect of over 50% in size; note: potency is the fitted concentration of half-maximal effect
How it was run: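 HEK293T PR-UAS-bla, 2% charcoal-stripped FBS; 4 hr pre-plate; cpd + R5020, 16 h 37C; LiveBLAzer read first; then CellTiter-Glo 30 min RT, luminescence.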

[2] = qHTS assay to identify small molecule agonists of the progesterone receptor (PR) signaling pathway - cell viability counter screen (AID 1346799; calls by dose curve; note: nearly all actives have a fitted effect of over 45% in size; note: potency is the fitted concentration of half-maximal effect)
How it was run: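 Luminescence from CellTiter-Glo, added after the beta-lactamase FRET read in the same wells, gave cytotoxicity in PR-UAS-bla HEK293T cells treated with compounds for 16 hr at 37C.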

[3] = qHTS assay to identify small molecule antagonists of the TGF-beta/Smad signaling pathway - cell viability counter screen (AID 1346824); note: nearly all actives have a fitted effect of over 50% in size; note: potency is the fitted concentration of half-maximal effect
How it was run: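 Cytotoxicity counter-screen run in the same wells as the beta-lactamase Smad reporter read: CellTiter-Glo luminescence after 30 min at room temperature. HEK 293T SBE-bla cells had 5 hr compound exposure at 37 C with TGF-beta1 (0.25 ng/mL stock).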

[4] = qHTS assay to identify small molecule agonists of the TGF-beta/Smad signaling pathway (AID 1346859; active = well fitted activation curve with a large enough effect in the signal ratio in the repeat runs, not every such curve was filed as active; the % refers to the signal ratio; note: series mostly up to about 77 µM)
How it was run: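 SBE-bla HEK 293T, 4,000 cells/well, plated o/n; cpd in DMSO, 5 hr, 37 C/5% CO2; B/G FRET substrate 2 hr RT; ex 405, em 460/530 nm.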

[5] = molecular target: Thyrotropin-releasing hormone receptor (Homo sapiens) (UniProt P34981); test: qHTS assay to identify small molecule antagonists of the thyrotropin-releasing hormone receptor (TRHR) signaling pathway (AID 1346877; active = well fitted inhibition curve with a large enough effect in the repeat runs, not every such curve was filed as active; note: potency is the fitted concentration of half-maximal effect)
Chain of Thyrotropin-releasing hormone receptor (Homo sapiens) (P34981 whole entry, looked up): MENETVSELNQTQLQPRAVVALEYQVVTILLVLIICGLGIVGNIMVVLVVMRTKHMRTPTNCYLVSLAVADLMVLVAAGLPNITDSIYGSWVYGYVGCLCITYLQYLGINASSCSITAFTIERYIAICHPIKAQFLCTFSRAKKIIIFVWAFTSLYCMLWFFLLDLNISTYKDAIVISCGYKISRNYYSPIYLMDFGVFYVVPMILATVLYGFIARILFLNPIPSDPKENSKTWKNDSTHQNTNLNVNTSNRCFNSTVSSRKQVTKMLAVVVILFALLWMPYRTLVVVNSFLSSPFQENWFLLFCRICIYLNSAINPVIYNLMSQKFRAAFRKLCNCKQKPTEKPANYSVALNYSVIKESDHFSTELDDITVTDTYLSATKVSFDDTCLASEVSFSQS
How it was run: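 In this cell-based calcium flux format, HEK293 cells expressing TRHR received test compound for 5 min before the agonist TRH (1 nM final). Dye loading lasted 2 h at 37 °C.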

[6] = molecular target: Thyrotropin-releasing hormone receptor (Homo sapiens) (UniProt P34981); test: qHTS assay to identify small molecule agonists of the thyrotropin-releasing hormone receptor (TRHR) signaling pathway (AID 1346891; calls by dose curve; note: potency is the fitted concentration of half-maximal effect; for activation: series mostly up to about 58 µM)
How it was run: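 Intracellular calcium rise, read as fluorescence every second for 3 min, served as the agonist signal in dye-loaded HEK293 cells expressing TRHR; each compound ran at 15 concentrations in triplicate.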

[7] = Human pregnane X receptor (PXR) small molecule agonists, qHTS cell viability counter screen (AID 1346977); note: nearly all actives have a fitted effect of over 50% in size; note: potency is the fitted concentration of half-maximal effect
How it was run: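 PXR-Luc HepG2, 2,000 cells/well, 5% charcoal-stripped FBS; 5hr settle; cpd 24hr, 37C/5% CO2; CellTiter-Fluor at 23hr, read 1hr later (fluorescence).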

[8] = Caspase-3/7 induction in HepG2 cells by small molecules, qHTS assay (AID 1346978); note: nearly all actives have a fitted effect of over 15% in size; note: potency is the fitted concentration of half-maximal effect
How it was run: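 Caspase-3/7 induction was measured by Caspase-Glo 3/7 luminescence (30 min, room temperature) after a 17 hr compound exposure of wild-type HepG2 cells seeded at 2,000 per well and pre-incubated 5 hr.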

[9] = Caspase-3/7 induction in CHO-K1 cells by small molecules, qHTS cell viability counter screen (AID 1346979); note: nearly all actives have a fitted effect of over 35% in size; note: potency is the fitted concentration of half-maximal effect
How it was run: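 Cells (CHO-K1, wild type) are plated at 1,500 per well and incubated 5hr. Test compounds in DMSO are then pinned in, followed by 16hr at 37C and 5% CO2. Viability is read by CellTiter-Fluor fluorescence after 1hr.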

[10] = Caspase-3/7 induction in CHO-K1 cells by small molecules, qHTS assay (AID 1346980); note: nearly all actives have a fitted effect of over 15% in size
How it was run: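 Luminescent Caspase-Glo 3/7 read (30min, room temperature) quantified apoptosis induction. Cells were wild-type CHO-K1, treated with compound for 17hr at 37 C and 5% CO2.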

[11] = Caspase-3/7 induction in HepG2 cells by small molecules, qHTS cell viability counter screen (AID 1346981); note: nearly all actives have a fitted effect of over 30% in size; note: potency is the fitted concentration of half-maximal effect
How it was run: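 Counter screen for cytotoxicity: HepG2 exposed 16 hr to compounds, then CellTiter-Fluor viability signal (fluorescence, 1 hr reagent incubation).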

[12] = molecular target: Nuclear receptor subfamily 1 group I member 2 (Homo sapiens) (UniProt O75469); test: Human pregnane X receptor (PXR) small molecule agonists, qHTS assay (AID 1346982); note: nearly all actives have a fitted effect of over 35% in size; note: potency is the fitted concentration of half-maximal effect
Chain of Nuclear receptor subfamily 1 group I member 2 (Homo sapiens) (O75469 whole entry, looked up): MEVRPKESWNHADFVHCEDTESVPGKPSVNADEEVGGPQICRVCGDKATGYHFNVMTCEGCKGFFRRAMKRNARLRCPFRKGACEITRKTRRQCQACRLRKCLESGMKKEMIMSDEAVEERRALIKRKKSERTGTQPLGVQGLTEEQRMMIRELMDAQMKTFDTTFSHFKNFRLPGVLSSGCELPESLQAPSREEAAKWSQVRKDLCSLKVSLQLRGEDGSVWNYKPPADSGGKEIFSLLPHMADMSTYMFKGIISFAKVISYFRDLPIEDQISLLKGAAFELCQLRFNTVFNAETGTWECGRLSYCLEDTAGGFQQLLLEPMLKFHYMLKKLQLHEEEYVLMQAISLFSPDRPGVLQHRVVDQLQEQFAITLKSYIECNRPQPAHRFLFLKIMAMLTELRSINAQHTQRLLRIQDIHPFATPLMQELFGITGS
How it was run: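 Luminescence (ONE-Glo, 30 min RT) after 24 hr compound exposure of PXR-Luc HepG2 cells; cells rested 5 hr post-plating in 5% charcoal-stripped FBS medium.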

[13] = molecular target: Cytochrome P450 2D6 (Homo sapiens) (UniProt P10635); test: Cytochrome P450 Family 2 Subfamily D Member 6 (CYP2D6) small molecule antagonists: luciferase reporter qHTS assay (AID 1671196); note: nearly all actives have a fitted effect of over 50% in size; note: potency is the fitted concentration of half-maximal effect
Chain of Cytochrome P450 2D6 (Homo sapiens) (P10635 whole entry, looked up): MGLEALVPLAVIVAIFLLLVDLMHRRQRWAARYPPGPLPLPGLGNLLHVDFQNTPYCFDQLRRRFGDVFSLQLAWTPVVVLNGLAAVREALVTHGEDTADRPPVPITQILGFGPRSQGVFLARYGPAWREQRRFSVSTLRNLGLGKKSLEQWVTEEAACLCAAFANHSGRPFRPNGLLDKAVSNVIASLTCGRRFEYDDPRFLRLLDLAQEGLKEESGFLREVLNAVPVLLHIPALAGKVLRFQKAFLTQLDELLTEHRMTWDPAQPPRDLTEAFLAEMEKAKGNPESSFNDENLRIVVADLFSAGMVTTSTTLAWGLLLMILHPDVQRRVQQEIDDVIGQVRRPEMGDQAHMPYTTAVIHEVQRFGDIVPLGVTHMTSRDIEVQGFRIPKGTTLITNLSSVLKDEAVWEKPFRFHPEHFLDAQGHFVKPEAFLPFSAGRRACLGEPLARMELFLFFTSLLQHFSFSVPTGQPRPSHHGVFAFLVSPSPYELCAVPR
How it was run: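 Inhibition of CYP2D6 was gauged by loss of luminescence, since light produced tracks the luciferin generated from a proluciferin substrate. A 10 min room-temperature preincubation preceded 1 h NADPH-supported turnover.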

[14] = molecular target: Cytochrome P450 2C19 (Homo sapiens) (UniProt P33261); test: Cytochrome P450 Family 2 Subfamily C Member 19 (CYP2C19) small molecule antagonists: luciferase reporter qHTS assay (AID 1671197); note: nearly all actives have a fitted effect of over 65% in size; note: potency is the fitted concentration of half-maximal effect
Chain of Cytochrome P450 2C19 (Homo sapiens) (P33261 whole entry, looked up): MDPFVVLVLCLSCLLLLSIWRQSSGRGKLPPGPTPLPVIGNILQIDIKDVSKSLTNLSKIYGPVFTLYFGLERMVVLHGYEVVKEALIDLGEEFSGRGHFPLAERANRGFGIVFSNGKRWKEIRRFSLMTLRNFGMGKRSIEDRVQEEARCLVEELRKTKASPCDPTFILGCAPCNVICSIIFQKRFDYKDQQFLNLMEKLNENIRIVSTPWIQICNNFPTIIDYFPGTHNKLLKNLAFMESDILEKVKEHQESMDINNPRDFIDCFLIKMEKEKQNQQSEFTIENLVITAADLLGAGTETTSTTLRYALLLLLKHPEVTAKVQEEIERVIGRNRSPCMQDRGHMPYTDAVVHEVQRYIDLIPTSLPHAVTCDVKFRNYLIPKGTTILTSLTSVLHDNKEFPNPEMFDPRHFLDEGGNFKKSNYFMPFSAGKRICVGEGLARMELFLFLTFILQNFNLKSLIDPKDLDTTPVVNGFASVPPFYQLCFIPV
How it was run: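 Compounds were tested on CYP2C19 activity via proluciferin conversion to luciferin. The 37C, 1 h reaction followed NADPH addition; detection reagent stopped it.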

[15] = molecular target: Cytochrome P450 1A2 (Homo sapiens) (UniProt P05177); test: Cytochrome P450 Family 1 Subfamily A Member 2 (CYP1A2) small molecule antagonists: luciferase reporter qHTS assay (AID 1671199); note: nearly all actives have a fitted effect of over 50% in size; note: potency is the fitted concentration of half-maximal effect
Chain of Cytochrome P450 1A2 (Homo sapiens) (P05177 whole entry, looked up): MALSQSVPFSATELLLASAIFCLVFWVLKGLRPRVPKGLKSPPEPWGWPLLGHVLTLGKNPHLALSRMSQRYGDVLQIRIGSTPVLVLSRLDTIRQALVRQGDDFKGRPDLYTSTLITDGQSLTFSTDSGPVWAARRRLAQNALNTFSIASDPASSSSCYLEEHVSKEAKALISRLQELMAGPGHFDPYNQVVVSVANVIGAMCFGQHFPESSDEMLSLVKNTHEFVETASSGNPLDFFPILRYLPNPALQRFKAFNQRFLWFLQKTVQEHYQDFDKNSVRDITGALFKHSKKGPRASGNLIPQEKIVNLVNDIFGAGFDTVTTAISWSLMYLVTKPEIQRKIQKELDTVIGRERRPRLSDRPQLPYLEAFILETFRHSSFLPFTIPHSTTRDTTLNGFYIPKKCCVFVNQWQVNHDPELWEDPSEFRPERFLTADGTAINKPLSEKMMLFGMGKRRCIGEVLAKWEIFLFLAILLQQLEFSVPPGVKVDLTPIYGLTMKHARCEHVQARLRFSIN
How it was run: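 Signal from luciferin formed by CYP1A2 from a proluciferin substrate is read as luminescence, expressed in relative luminescence units. Compounds sit with enzyme 10 min, NADPH-driven reaction runs 1 h, all at room temperature.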

[16] = qHTS assay to identify small molecule agonists of the TGF-beta/Smad signaling pathway - cell viability counter screen (AID 1346829); note: nearly all actives have a fitted effect of over 45% in size; note: potency is the fitted concentration of half-maximal effect
How it was run: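 In parallel with the Smad reporter read, viability of HEK 293T cells stably carrying SBE-bla is quantified by ATP luminescence following 5 hr compound treatment.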

[17] = molecular target: Cytochrome P450 2C9 (Homo sapiens) (UniProt P11712); test: Cytochrome P450 Family 2 Subfamily C Member 9 (CYP2C9) small molecule antagonists: luciferase reporter qHTS assay (AID 1671198); note: nearly all actives have a fitted effect of over 50% in size; note: potency is the fitted concentration of half-maximal effect
Chain of Cytochrome P450 2C9 (Homo sapiens) (P11712 whole entry, looked up): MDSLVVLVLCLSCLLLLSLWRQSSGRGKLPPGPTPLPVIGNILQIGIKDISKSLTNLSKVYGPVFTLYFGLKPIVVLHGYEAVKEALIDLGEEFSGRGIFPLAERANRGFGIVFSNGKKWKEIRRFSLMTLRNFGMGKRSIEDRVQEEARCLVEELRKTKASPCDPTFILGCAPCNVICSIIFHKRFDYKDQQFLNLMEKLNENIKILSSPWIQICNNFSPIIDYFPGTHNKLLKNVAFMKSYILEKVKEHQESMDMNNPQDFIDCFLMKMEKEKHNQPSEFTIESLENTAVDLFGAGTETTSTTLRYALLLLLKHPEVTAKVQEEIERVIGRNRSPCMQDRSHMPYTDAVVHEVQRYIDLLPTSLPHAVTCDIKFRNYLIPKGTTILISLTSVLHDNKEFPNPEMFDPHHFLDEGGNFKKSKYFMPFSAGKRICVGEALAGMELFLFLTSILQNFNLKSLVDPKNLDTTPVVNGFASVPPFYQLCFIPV
How it was run: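 Enzyme-substrate mix preincubated with compound 10 min at room temperature; reaction started with NADPH regeneration solution, 1 h 37C. Luminescent luciferin product read after 20 min detection reagent.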

[18] = molecular target: Nuclear receptor subfamily 1 group I member 2 (Homo sapiens) (UniProt O75469); test: CYP3A4 induction through human pregnane X receptor (PXR) by small molecules, qHTS assay (AID 1346984); note: nearly all actives have a fitted effect of over 40% in size
How it was run: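 DPX-2 reporter cells; 24h cpd, 37C; Luciferin-IPA 3uM final x3h; One-Glo 30 min RT; lumi read.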

[19] = molecular target: Nuclear receptor subfamily 1 group I member 2 (Homo sapiens) (UniProt O75469); test: Human pregnane X receptor (PXR) activation by small molecules, qHTS assay (AID 1346985); note: nearly all actives have a fitted effect of over 40% in size
How it was run: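 DPX-2 cells (HepG2 co-transfected with a PXR response element and a CYP3A4-promoter luciferase construct) were seeded at 2,000 per well, rested 5 hr at 37C, then exposed to DMSO-dissolved compounds for 24 hr. Activation was read as luciferase luminescence.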

| Structure (SMILES) | Potency [1] | Potency [2] | Potency [3] | Potency [4] | Potency [5] | Potency [6] | Potency [7] | Potency [8] | Potency [9] | Potency [10] | Potency [11] | Potency [12] | Potency [13] | Potency [14] | Potency [15] | Potency [16] | Potency [17] | Potency [18] | Potency [19] |
| --- | --- | --- | --- | --- | --- | --- | --- | --- | --- | --- | --- | --- | --- | --- | --- | --- | --- | --- | --- |
| CS(C)(=O)=O | inactive | inactive | inactive | inactive | inactive | inactive | inactive | inactive | inactive | inactive | inactive | inactive | inactive | inactive | inactive |  |  |  |  |
| CC1CCCCC1 | inactive | inactive | inactive | inactive |  |  | inactive |  | inactive | inactive | inactive | inactive | inactive | inactive | 63.3 µM (active) | inactive | inactive |  |  |
| O=C1OC(OC(=O)c2cccnc2Nc2cccc(C(F)(F)F)c2)c2ccccc21 (centres undefined) | inactive | inactive | inactive | inactive |  |  |  | inactive | inactive | inactive |  | inactive | inactive |  | 9.77 µM (active) | inactive |  | inactive | inactive |
| CCCCCCCC/C=C/CCCOC(C)=O | inactive | inactive | inactive | inactive | inactive | inactive | inactive | inactive | inactive | inactive | inactive | inactive | inactive | 31.7 µM (active) |  |  |  |  |  |
| CCCOc1sc(C(=O)N2CCC(c3cc(CN)ccc3F)CC2)c(C)c1Br | 25 µM (active) | 19.9 µM (active) | 50.4 µM (active) |  | 27.6 µM (active) | 31.8 µM (active) | 28.1 µM (active) | 44.5 µM (active) | 22.3 µM (active) |  | 49.9 µM (active) | inactive | 18.3 µM (active) | 3.66 µM (active) | 73 µM (active) | 44.9 µM (active) | 1.63 µM (active) |  |  |
| C[C@@H]1CC[C@H]2C(C)(C)[C@H]3C[C@@]12CC[C@@]3(C)O | inactive | inactive | inactive | inactive |  |  | inactive |  |  | inactive | inactive | inactive |  |  |  | inactive |  |  |  |
| CC1=C(/C=C/C(C)=C/C=C/C(C)=C\C=O)C(C)(C)CCC1 | inactive | inactive | inactive |  | inactive |  |  |  | 57.9 µM (active) |  |  | 51.6 µM (active) |  | 37.8 µM (active) |  | inactive | 59.9 µM (active) |  |  |
